# Measurements reported in paper PMC11066047.
# What was measured:
# [1] = molecular target: 26S proteasome regulatory subunit RPN2 (UniProt P32565); experiment: cross-link between two proteins; cross-linking mass spectrometry
# [2] = molecular target: 26S proteasome regulatory subunit RPN3 (UniProt P40016); experiment: as above
# [3] = molecular target: 26S proteasome subunit RPT4 (UniProt P53549); experiment: as above
# Heat shock protein STI1 = Heat shock protein STI1 (UniProt P15705); experiment: cross-link between two proteins; affinity purification or IP with mass spectrometry; cross-linking mass spectrometry
# [4] = molecular target: Ribosome-associated molecular chaperone SSB1 (UniProt P11484); experiment: as above
# Sequence of Ribosome-associated molecular chaperone SSB1 (P11484 whole entry): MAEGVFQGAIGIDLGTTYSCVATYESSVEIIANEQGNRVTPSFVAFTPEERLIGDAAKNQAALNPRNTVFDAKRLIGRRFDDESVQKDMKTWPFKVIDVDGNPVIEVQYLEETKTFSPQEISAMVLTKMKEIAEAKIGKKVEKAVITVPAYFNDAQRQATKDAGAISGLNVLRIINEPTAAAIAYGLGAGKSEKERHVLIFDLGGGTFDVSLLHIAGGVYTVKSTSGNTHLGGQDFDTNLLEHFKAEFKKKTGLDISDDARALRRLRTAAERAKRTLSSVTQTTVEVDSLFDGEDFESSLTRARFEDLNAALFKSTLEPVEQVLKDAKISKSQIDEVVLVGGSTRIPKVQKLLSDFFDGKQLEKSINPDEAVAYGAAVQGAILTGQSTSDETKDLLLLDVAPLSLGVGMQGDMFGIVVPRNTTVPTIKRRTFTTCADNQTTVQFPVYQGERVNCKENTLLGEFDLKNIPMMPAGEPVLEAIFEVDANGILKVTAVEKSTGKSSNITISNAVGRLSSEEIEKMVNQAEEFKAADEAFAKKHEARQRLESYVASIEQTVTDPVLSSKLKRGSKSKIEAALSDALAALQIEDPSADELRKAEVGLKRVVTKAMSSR
# [5] = molecular target: ATP synthase subunit 4, mitochondrial (UniProt P05626); experiment: cross-link between two proteins; cross-linking mass spectrometry
# [6] = molecular target: 26S proteasome regulatory subunit RPN7 (UniProt Q06103); experiment: as above
# [7] = molecular target: 26S proteasome regulatory subunit RPN8 (UniProt Q08723); experiment: as above
# Sequence of 26S proteasome regulatory subunit RPN8 (Q08723 whole entry): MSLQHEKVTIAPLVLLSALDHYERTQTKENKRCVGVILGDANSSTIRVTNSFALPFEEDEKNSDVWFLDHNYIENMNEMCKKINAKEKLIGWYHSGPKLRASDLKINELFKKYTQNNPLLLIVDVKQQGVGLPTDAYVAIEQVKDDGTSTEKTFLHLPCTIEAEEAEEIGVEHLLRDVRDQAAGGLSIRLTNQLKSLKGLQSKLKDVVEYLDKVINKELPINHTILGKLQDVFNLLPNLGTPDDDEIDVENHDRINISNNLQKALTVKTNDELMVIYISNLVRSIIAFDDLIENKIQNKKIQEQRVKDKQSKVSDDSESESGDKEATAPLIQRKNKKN
# [8] = molecular target: 26S proteasome regulatory subunit 8 homolog (UniProt Q01939); experiment: as above
# Sequence of 26S proteasome regulatory subunit 8 homolog (Q01939 whole entry): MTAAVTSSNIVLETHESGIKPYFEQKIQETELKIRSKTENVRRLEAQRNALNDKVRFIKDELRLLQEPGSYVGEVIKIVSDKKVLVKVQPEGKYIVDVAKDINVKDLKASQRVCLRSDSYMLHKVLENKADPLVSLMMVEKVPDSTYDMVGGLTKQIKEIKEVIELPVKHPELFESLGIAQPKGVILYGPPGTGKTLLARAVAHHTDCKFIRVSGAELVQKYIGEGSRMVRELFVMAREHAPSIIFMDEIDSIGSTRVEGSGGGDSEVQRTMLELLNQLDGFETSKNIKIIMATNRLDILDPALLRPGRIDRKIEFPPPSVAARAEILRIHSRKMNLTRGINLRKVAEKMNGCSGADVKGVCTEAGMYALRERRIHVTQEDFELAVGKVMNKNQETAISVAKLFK
# [9] = molecular target: ATP-dependent RNA helicase DBP10 (UniProt Q12389); experiment: as above
# [10] = molecular target: ATP synthase subunit K, mitochondrial (UniProt P81451); experiment: as above
# [11] = molecular target: 26S proteasome regulatory subunit 4 homolog (UniProt P40327); experiment: as above
# Sequence of 26S proteasome regulatory subunit 4 homolog (P40327 whole entry): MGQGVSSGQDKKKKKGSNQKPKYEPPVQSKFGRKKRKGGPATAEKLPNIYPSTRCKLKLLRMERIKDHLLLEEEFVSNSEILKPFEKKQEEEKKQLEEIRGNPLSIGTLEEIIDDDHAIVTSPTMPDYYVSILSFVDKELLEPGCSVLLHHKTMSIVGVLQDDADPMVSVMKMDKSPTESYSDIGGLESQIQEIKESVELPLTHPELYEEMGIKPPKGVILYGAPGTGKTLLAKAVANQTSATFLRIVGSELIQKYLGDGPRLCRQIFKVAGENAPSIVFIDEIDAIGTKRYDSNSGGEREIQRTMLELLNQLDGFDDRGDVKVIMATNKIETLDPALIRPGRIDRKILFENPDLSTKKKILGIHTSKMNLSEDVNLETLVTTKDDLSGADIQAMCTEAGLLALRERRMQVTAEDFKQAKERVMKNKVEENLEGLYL
# [12] = molecular target: 26S proteasome regulatory subunit 7 homolog (UniProt P33299); experiment: as above
# [13] = molecular target: 26S proteasome regulatory subunit RPN9 (UniProt Q04062); experiment: as above
# Sequence of 26S proteasome regulatory subunit RPN9 (Q04062 whole entry): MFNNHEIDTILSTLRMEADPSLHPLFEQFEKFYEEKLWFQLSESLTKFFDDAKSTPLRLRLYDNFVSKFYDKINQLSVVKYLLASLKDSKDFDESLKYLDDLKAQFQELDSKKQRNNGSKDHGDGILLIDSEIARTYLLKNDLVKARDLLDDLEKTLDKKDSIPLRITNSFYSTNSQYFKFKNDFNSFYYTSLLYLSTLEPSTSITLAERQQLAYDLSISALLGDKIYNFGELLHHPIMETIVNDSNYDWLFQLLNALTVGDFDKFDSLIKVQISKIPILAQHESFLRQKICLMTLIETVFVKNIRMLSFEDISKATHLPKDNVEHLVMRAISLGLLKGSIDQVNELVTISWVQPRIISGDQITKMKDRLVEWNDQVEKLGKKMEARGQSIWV
# [14] = molecular target: ATP synthase subunit f, mitochondrial (UniProt Q06405); experiment: as above
# Sequence of ATP synthase subunit f, mitochondrial (Q06405 whole entry): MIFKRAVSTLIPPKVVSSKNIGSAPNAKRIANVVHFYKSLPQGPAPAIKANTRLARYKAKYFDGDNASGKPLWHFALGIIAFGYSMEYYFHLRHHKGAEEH
# [15] = molecular target: ATP synthase subunit 5, mitochondrial (UniProt P09457); experiment: as above
# [16] = molecular target: ATP synthase subunit H, mitochondrial (UniProt Q12349); experiment: as above
# Sequence of ATP synthase subunit H, mitochondrial (Q12349 whole entry): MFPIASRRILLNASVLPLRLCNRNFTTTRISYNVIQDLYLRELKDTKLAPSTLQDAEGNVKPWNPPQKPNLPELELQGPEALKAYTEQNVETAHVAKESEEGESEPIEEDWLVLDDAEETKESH
# [17] = molecular target: ATP synthase subunit d, mitochondrial (UniProt P30902); experiment: as above
# [18] = molecular target: Large ribosomal subunit protein eL22A (UniProt P05749); experiment: as above
# [19] = molecular target: Large ribosomal subunit protein uL3 (UniProt P14126); experiment: as above
# [20] = molecular target: ATP-dependent RNA helicase HAS1 (UniProt Q03532); experiment: as above
# Sequence of ATP-dependent RNA helicase HAS1 (Q03532 whole entry): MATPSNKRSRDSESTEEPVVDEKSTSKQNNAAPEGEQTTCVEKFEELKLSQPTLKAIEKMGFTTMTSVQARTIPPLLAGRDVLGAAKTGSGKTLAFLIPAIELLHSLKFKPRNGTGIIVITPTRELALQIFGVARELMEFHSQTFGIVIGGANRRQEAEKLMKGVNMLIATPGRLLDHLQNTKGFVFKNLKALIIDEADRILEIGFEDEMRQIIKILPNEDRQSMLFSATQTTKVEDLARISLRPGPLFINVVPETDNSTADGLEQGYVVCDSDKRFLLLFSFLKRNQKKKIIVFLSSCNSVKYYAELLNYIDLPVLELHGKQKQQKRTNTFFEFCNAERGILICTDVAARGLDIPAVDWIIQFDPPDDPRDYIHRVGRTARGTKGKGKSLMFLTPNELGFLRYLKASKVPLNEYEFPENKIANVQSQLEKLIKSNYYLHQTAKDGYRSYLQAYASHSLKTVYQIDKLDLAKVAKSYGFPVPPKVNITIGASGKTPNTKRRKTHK
# Elongation factor 3A = Elongation factor 3A (UniProt P16521); experiment: cross-link between two proteins; affinity purification or IP with mass spectrometry; cross-linking mass spectrometry
# [21] = molecular target: Heat shock protein homolog SSE1 (UniProt P32589); experiment: cross-link between two proteins
# [22] = molecular target: Heat shock protein homolog SSE2 (UniProt P32590); experiment: cross-link between two proteins; affinity purification or IP with mass spectrometry; cross-linking mass spectrometry
# [23] = molecular target: Large ribosomal subunit protein eL21A (UniProt Q02753); experiment: as above
# [24] = molecular target: Large ribosomal subunit protein eL8B (UniProt P29453); experiment: as above
# [25] = molecular target: Large ribosomal subunit protein uL24B (UniProt P53221); experiment: as above
# [26] = molecular target: Signal transduction protein MDG1 (UniProt P53885); experiment: as above
# [27] = molecular target: Small ribosomal subunit protein eS1B (UniProt P23248); experiment: as above
# [28] = molecular target: Small ribosomal subunit protein uS10 (UniProt P38701); experiment: as above
# [29] = molecular target: Small ribosomal subunit protein uS11B (UniProt P39516); experiment: as above
# [30] = molecular target: 2-isopropylmalate synthase 2, mitochondrial (UniProt Q12166); experiment: cross-link between two proteins; cross-linking mass spectrometry
# [31] = molecular target: Protein transport protein SSS1 (UniProt P35179); experiment: cross-link between two proteins; affinity purification or IP with mass spectrometry; cross-linking mass spectrometry
# Sequence of Protein transport protein SSS1 (P35179 whole entry): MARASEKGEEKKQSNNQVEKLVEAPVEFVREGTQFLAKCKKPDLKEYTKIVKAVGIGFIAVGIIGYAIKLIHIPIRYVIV
# [32] = molecular target: ATP synthase subunit gamma, mitochondrial (UniProt P38077); experiment: cross-link between two proteins; cross-linking mass spectrometry
# [33] = molecular target: ATP-dependent molecular chaperone HSC82 (UniProt P15108); experiment: cross-link between two proteins; affinity purification or IP with mass spectrometry; cross-linking mass spectrometry
# [34] = molecular target: Large ribosomal subunit protein eL13B (UniProt P40212); experiment: cross-link between two proteins; cross-linking mass spectrometry
# [35] = molecular target: Casein kinase II subunit beta (UniProt P43639); experiment: as above
# [36] = molecular target: Casein kinase II subunit beta' (UniProt P38930); experiment: as above
# [37] = molecular target: Cytochrome b-c1 complex subunit 10, mitochondrial (UniProt P37299); experiment: as above
# [38] = molecular target: Cytochrome b-c1 complex subunit 2, mitochondrial (UniProt P07257); experiment: as above
# [39] = molecular target: Cytochrome c oxidase subunit 12, mitochondrial (UniProt Q01519); experiment: as above
# [40] = molecular target: Cytochrome c oxidase subunit 5A, mitochondrial (UniProt P00424); experiment: as above
# [41] = molecular target: Cytochrome c oxidase subunit 6, mitochondrial (UniProt P00427); experiment: as above
# [42] = molecular target: DNA-directed RNA polymerase II subunit RPB11 (UniProt P38902); experiment: as above
# [43] = molecular target: DNA-directed RNA polymerases I, II, and III subunit RPABC5 (UniProt P22139); experiment: as above
# Sequence of DNA-directed RNA polymerases I, II, and III subunit RPABC5 (P22139 whole entry): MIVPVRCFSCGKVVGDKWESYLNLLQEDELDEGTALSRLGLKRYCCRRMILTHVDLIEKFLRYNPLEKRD
# FK506-binding protein 4 = FK506-binding protein 4 (UniProt Q06205); experiment: as above
# [44] = molecular target: H/ACA ribonucleoprotein complex subunit NOP10 (UniProt Q6Q547); experiment: cross-link between two proteins
# Sequence of Ribosome-associated molecular chaperone SSB1, P11484 (P11484 whole entry): as the sequence (P11484 whole entry) above
# Sequence of 26S proteasome regulatory subunit RPN3 (P40016 whole entry): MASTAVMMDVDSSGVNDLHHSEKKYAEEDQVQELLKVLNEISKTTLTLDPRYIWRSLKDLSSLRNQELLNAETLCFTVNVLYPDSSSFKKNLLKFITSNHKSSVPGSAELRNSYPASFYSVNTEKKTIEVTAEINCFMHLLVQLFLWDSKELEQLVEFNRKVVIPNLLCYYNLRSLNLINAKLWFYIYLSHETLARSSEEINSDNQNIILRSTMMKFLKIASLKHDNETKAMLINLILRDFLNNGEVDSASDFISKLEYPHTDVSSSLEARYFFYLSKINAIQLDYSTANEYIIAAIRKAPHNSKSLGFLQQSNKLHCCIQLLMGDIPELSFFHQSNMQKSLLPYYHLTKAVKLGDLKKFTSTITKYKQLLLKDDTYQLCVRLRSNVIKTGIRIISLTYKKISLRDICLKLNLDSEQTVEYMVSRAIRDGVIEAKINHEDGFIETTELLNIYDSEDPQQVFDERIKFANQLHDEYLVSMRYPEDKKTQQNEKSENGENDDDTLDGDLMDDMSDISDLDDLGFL
# Sequence of 26S proteasome subunit RPT4 (P53549 whole entry): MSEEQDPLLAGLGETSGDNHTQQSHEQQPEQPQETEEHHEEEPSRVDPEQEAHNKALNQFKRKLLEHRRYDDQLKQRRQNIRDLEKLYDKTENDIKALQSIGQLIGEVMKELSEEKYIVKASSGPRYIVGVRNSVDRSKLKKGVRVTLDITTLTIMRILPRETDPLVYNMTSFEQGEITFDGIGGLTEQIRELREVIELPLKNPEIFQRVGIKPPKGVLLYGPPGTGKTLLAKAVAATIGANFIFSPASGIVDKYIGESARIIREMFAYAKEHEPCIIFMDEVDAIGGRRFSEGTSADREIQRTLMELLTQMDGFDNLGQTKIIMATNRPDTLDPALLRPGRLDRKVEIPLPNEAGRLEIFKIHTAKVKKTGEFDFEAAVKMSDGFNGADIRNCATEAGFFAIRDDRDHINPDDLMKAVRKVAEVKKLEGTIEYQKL
# Sequence of Nucleolar protein 16, P40007 (P40007 whole entry): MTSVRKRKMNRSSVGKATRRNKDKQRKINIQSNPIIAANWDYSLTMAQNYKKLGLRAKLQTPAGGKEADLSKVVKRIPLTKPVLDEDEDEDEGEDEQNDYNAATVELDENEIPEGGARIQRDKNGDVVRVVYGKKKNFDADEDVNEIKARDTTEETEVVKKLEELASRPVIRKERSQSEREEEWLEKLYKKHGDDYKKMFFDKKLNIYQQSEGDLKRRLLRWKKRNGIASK
substance,measurement,setting,value
"26S proteasome regulatory subunit RPN13, O13563",listed as a hit,[1],yes
"26S proteasome regulatory subunit 6B homolog, P33298",listed as a hit,[2],yes
same,listed as a hit,[3],yes
"ATP-dependent molecular chaperone HSC82, P15108",listed as a hit,Heat shock protein STI1,yes
"Enolase 1, P00924",listed as a hit,[4],yes
"ATP synthase subunit beta, mitochondrial, P00830",listed as a hit,[5],yes
"26S proteasome complex subunit SEM1, O94742",listed as a hit,[6],yes
"26S proteasome regulatory subunit RPN10, P38886",listed as a hit,[7],yes
"Ubiquitin C-terminal hydrolase RPN11, P43588",listed as a hit,[8],yes
same,listed as a hit,[7],yes
same,listed as a hit,[3],yes
"Ribosome biogenesis protein NSA2, P40078",listed as a hit,[9],yes
"26S proteasome regulatory subunit 4 homolog, P40327",listed as a hit,[8],yes
"ATP synthase subunit e, mitochondrial, P81449",listed as a hit,[10],yes
"26S proteasome regulatory subunit 6A, P33297",listed as a hit,[11],yes
same,listed as a hit,[12],yes
same,listed as a hit,[13],yes
"ATP synthase subunit d, mitochondrial, P30902",listed as a hit,[14],yes
"26S proteasome regulatory subunit 7 homolog, P33299",listed as a hit,[11],yes
"ATP synthase subunit 4, mitochondrial, P05626",listed as a hit,[15],yes
same,listed as a hit,[16],yes
same,listed as a hit,[17],yes
"Heat shock protein SSA2, P10592",listed as a hit,[4],yes
"26S proteasome regulatory subunit RPN2, P32565",listed as a hit,[11],yes
same,listed as a hit,[8],yes
same,listed as a hit,[2],yes
"Large ribosomal subunit protein eL24A, P04449",listed as a hit,[18],yes
same,listed as a hit,[19],yes
same,listed as a hit,[4],yes
"Proteasome-interacting protein CIC1, P38779",listed as a hit,[20],yes
"Ribosome-associated molecular chaperone SSB1, P11484",listed as a hit,Elongation factor 3A,yes
same,listed as a hit,[21],yes
same,listed as a hit,[22],yes
same,listed as a hit,[23],yes
same,listed as a hit,[24],yes
same,listed as a hit,[25],yes
same,listed as a hit,[26],yes
same,listed as a hit,[27],yes
same,listed as a hit,[28],yes
same,listed as a hit,[29],yes
"2-isopropylmalate synthase, P06208",listed as a hit,[30],yes
"Polyadenylate-binding protein, cytoplasmic and nuclear, P04147",listed as a hit,[4],yes
"Protein transport protein SEC61, P32915",listed as a hit,[31],yes
"ATP synthase subunit epsilon, mitochondrial, P21306",listed as a hit,[32],yes
"Heat shock protein STI1, P15705",listed as a hit,[2],yes
"26S proteasome regulatory subunit RPN12, P32496",listed as a hit,[2],yes
"ATP-dependent molecular chaperone HSP82, P02829",listed as a hit,[33],yes
"Large ribosomal subunit protein uL29B, P0CX85",listed as a hit,[4],yes
"Nucleolar protein 16, P40007",listed as a hit,[20],yes
same,listed as a hit,[34],yes
"Casein kinase II subunit alpha, P15790",listed as a hit,[35],yes
"Casein kinase II subunit alpha', P19454",listed as a hit,[36],yes
"Cytochrome b-c1 complex subunit 2, mitochondrial, P07257",listed as a hit,[37],yes
"Cytochrome b-c1 complex subunit 1, mitochondrial, P07256",listed as a hit,[38],yes
"Respiratory supercomplex factor 2, mitochondrial, P53721",listed as a hit,[39],yes
"Cytochrome b-c1 complex subunit 6, mitochondrial, P00127",listed as a hit,[40],yes
"Cytochrome c oxidase subunit 5A, mitochondrial, P00424",listed as a hit,[41],yes
"DNA-directed RNA polymerase II subunit RPB3, P16370",listed as a hit,[42],yes
same,listed as a hit,[43],yes
"DNA-directed RNA polymerase II subunit RPB2, P08518",listed as a hit,[43],yes
"25S rRNA (cytosine(2870)-C(5))-methyltransferase, P40991",listed as a hit,FK506-binding protein 4,yes
"H/ACA ribonucleoprotein complex subunit CBF5, P33322",listed as a hit,[44],yes
